Inconclusive results are not listed. Values without a mark were called inactive. Activity calls are given as the source filed them. The call rests on the fitted dose curve; in most records, active means well fitted cell-killing curve with a large enough effect; inconclusive means small, poorly fitted or top-dose-only effect, or effect the other way; inactive means no such curve, though single readings can be large or run the other way. Numbered stars: 1 amine (or outer) side, 2 acyl side, 3 side chain; on linkers, the order of the positions; unused ones are H or OH. Bridge positions count the residues as written; N and C are the ends. Square brackets hold non-standard residues; d marks the D form. Peptide text beside a SMILES is read from it. I, II: the chains in the order shown. Actinocin(9to1) = Cc1c2oc3c(C)ccc(C(=O)[*:1])c3nc-2c(C(=O)[*:2])c(N)c1=O; NMeV = CN[C@H](C(=O)O)C(C)C; Sar = CNCC(=O)O
Assay: qHTS of pediatric cancer cell lines to identify multiple opportunities for drug repurposing: Confirmatory screen for OHS-50 cells (AID 1347128);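 further: compound exposure lasted 48 h at 37 degrees C; nearly all actives have a fitted effect of over 55% in size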
Conditions: OHS-50 osteosarcoma cells viability; series mostly up to 45.9 µM; activity change, negative = cytotoxic: at the top concentration
Excerpt: Drug repurposing or repositioning has been offered as a strategy for drug development in oncology programs. This approach has special potential for childhood cancers and other rare or orphan diseases, where the expected return on new drug development has been a disincentive to pharmaceuticals.
In this project we exploit the poly-pharmacology of drugs to discover new indications via phenotypic screening of a panel of 19 well-characterized cell lines derived from solid tumors seen in children and adolescents. The goal is to identify approved drugs with previously unrecognized anticancer properties that has the potential to reveal new mechanisms and biological processes involved in carcinogenesis or drug resistance. We employed a titration-based paradigm (quantitative high-throughput screening or qHTS), where all compounds were tested at multiple concentrations for their effect on cell viability. Concentration-response curves (CRCs) were derived directly from the primary screen, and both potency and efficacy values were used to identify compounds with robust bioactivity profiles. We screened the NIH Chemical Genomics Center (NCGC) Pharmaceutical Collection (NPC) and Mechanism Interrogation Plate (MIPE) small molecule collections of approved and investigational compounds against these cell lines; and measured metabolically active cells after 48 hours of compound treatment as a proxy for cell viability.
Assay Submitter: Nathalia J. Martinez, National Center for Advancing Translational Sciences, National Institutes of Health, Rockville, MD, USA; email: natalia.martinez@nih.gov
[1] Shen, M et al. Quantitative high-throughput phenotypic screening of pediatric cancer cell lines identifies multiple opportunities for drug repurposing. Oncotarget 2017 Dec 19;9(4):4758-4772. PMID 29435139.
The cells were obtained from University of North Carolina (UNC), Pediatric Preclinical Testing Program (PPT), and Coriell Institute (CI).
qHTS cell viability assay:
Cells were assayed in growth media at a density of 500-1,000 cells/well. Five microliters of cells were dispensed into 1,536-well, white, solid-bottom, TC-treated plates (Greiner Bio One) using a multidrop dispenser and incubated at 37 degrees C, 5% CO2, under a humidified atmosphere for 5 hours. Twenty-three nanoliters of compounds and controls (neutral control DMSO or positive control bortezomib at final concentration of 2.3 µM) were subsequently transferred by Kalypsys pintool. For primary screens, the MIPE collection was tested at 11-point dilutions (final concentrations range from 0.78 nM to 46 µM) and the NPC collection at 8-point dilutions (final concentrations range from 0.59 nM to 46 µM). Compounds tested in follow-up screens were assayed at 11-point dilutions. Cells were incubated for 48 hours, followed by addition of 3 µL of CellTiter-Glo (Promega). After a 15 min incubation at room temperature, samples were analyzed for luminescence intensity using a ViewLux High-throughput CCD imager equipped with clear filters.
On the % scale 0 is the no-effect control and ±100 the full control effect; potency means the concentration at half of the fitted maximal effect.

Structure (SMILES) | activity change, negative = cytotoxic | Potency
CCCC(=O)O[C@]1(C(=O)CO)CC[C@H]2[C@@H]3CCC4=CC(=O)CC[C@]4(C)[C@H]3[C@@H](O)C[C@@]21C | 0.992% | –
C[n+]1c2cc(N)ccc2cc2ccc(N)cc21 (tested in a mixture with another compound) | – | 9.27 µM (active)
C[C@]12C=CC(=O)C=C1[C@@H](F)C[C@@H]1[C@@H]2[C@@H](O)C[C@@]2(C)[C@H]1CC[C@]2(O)C(=O)CO | -0.0363% | –
CCOc1ccc2nc3cc(N)ccc3c(N)c2c1 | -14.2% | –
C[C@]12C=CC(=O)C=C1CC[C@@H]1[C@@H]2[C@@H](O)C[C@@]2(C)[C@H]1CC[C@]2(O)C(=O)CO | 0.95% | –
NC(=O)CC[C@@H]1NC(=O)[C@H](Cc2ccccc2)NC(=O)[C@H](Cc2ccc(O)cc2)NC(=O)CCSSC[C@@H](C(=O)N2CCC[C@H]2C(=O)N[C@@H](CCCN=C(N)N)C(=O)NCC(N)=O)NC(=O)[C@H](CC(N)=O)NC1=O | -12% | –
NC(CO)(CO)CO | 7.18% | –
CC(C)(C(=O)c1cccnc1)c1cccnc1 | 4.07% | –
C=C1C[C@H]2[C@@H]3C=C(C)C4=CC(=O)CC[C@]4(C)[C@H]3CC[C@]2(C)[C@@]1(OC(C)=O)C(C)=O | -20.9% | –
CCCCC(=O)O[C@]1(C(=O)CO)CC[C@H]2[C@@H]3CCC4=CC(=O)CC[C@]4(C)[C@H]3[C@@H](O)C[C@@]21C | -16.8% | –
C[C@@H]1C[C@H]2[C@@H]3CCC4=CC(=O)C=C[C@]4(C)[C@@]3(F)[C@@H](O)C[C@]2(C)[C@H]1C(=O)CO | -4.48% | –
COc1cc(C=C2CCC/C(=C\c3ccc(O)c(OC)c3)C2=O)ccc1O | – | 16.5 µM (active)
CC(=O)OCC(=O)[C@@]12N=C(C)O[C@@H]1C[C@H]1[C@@H]3CCC4=CC(=O)C=C[C@]4(C)[C@H]3[C@@H](O)C[C@@]12C | – | 1.31 µM (active)
CC1(C)O[C@@H]2C[C@H]3[C@@H]4CCC5=CC(=O)CC[C@]5(C)[C@@]4(F)[C@@H](O)C[C@]3(C)[C@]2(C(=O)CCl)O1 | -5.6% | –
COCc1c(C(C)C)nc(C(C)C)c(/C=C/[C@@H](O)C[C@@H](O)CC(=O)O)c1-c1ccc(F)cc1 | – | 0.465 µM (active)
C[C@H]1C[C@H]2[C@@H]3CCC4=CC(=O)C=C[C@]4(C)[C@@]3(Cl)[C@@H](O)C[C@]2(C)[C@@]1(O)C(=O)CO | -15.1% | –
CN(C)C(=S)SC(=S)N(C)C | -3.8% | –
C[C@]12CCC(=O)C=C1CC[C@H]1[C@@H]3CC[C@](O)(C(=O)CO)[C@@]3(C)C[C@H](O)[C@@]12F | 2.73% | –
Oc1ccc(O)cc1 | -1.37% | –
CCCCCCC[N+](CC)(CC)CCCCc1ccc(Cl)cc1 | – | 23.3 µM (active)
Cc1c2oc3c(C)ccc(C(=O)N[C@@H]4C(=O)N[C@H](C(C)C)C(=O)N5CCC[C@H]5C(=O)N(C)CC(=O)N(C)[C@@H](C(C)C)C(=O)O[C@@H]4C)c3nc-2c(C(=O)N[C@@H]2C(=O)N[C@H](C(C)C)C(=O)N3CCC[C@H]3C(=O)N(C)CC(=O)N(C)[C@@H](C(C)C)C(=O)O[C@@H]2C)c(N)c1=O (I: T[dV]P[Sar][NMeV] / II: T[dV]P[Sar][NMeV]; ester I:1-I:C, II:1-II:C; linker I:N-II:N via Actinocin(9to1)) | – | 0.0293 µM (active)
CCCCC(CC)CN=C(N)NC(N)=NCCCCCCN=C(N)NC(N)=NCC(CC)CCCC (stereo not drawn) | – | 13.1 µM (active)
OC[C@H]1O[C@@H](n2cnc3c(=S)nc[nH]c32)[C@H](O)[C@@H]1O | – | 2.33 µM (active)
COc1cccc2c1C(=O)c1c(O)c3c(c(O)c1C2=O)C[C@@](O)(C(=O)CO)C[C@@H]3O[C@H]1C[C@H](N)[C@H](O)[C@H](C)O1 | – | 14.7 µM (active)
CC(=O)OCC(=O)[C@@]1(O)CC[C@H]2[C@@H]3CCC4=CC(=O)C=C[C@]4(C)[C@H]3[C@@H](O)C[C@@]21C | 2.1% | –
CC(=O)Oc1ccc2c(c1)CC[C@@H]1[C@@H]2CC[C@]2(C)[C@@H](O)CC[C@@H]12 | -18.7% | –
CC(=O)OCC(=O)[C@@]1(OC(C)=O)[C@@H](C)C[C@H]2[C@@H]3C[C@H](F)C4=CC(=O)C=C[C@]4(C)[C@@]3(F)[C@@H](O)C[C@@]21C | 3.09% | –
CC1(C)O[C@@H]2C[C@H]3[C@@H]4C[C@H](F)C5=CC(=O)CC[C@]5(C)[C@H]4[C@@H](O)C[C@]3(C)[C@]2(C(=O)CO)O1 | 8.47% | –

Source: PubChem BioAssay (NCATS)
